Laboratory results published in PubChem BioAssay (Tox21).
Several values for one entry are separate records, joined by “and”; a condition that tells them apart may be missing. Identical values can stand only once. Results filed as inconclusive are left out. A call without a number means that no potency is given here. The source holds several records for some structures; these can differ, active in one and inactive in another. Activity calls are given as the source filed them. Unless noted, calls come from the whole dose curve; as a rule, active = well fitted curve in the direction sought with a large enough effect in the repeat runs; inconclusive = weak or mixed curves; inactive = no such curve, though single readings can be large; an effect the other way counts as inactive or inconclusive.

How the values were obtained:
[1] = qHTS assay to identify small molecule agonists of the hypoxia (HIF-1) signaling pathway (AID 1224846; active = well fitted activation curve with a large enough effect in the signal ratio in the repeat runs, not every such curve was filed as active; the % refers to the signal ratio)
Procedure, shortened: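 Agonist mode reporter screen. ME-180 cells stably expressing bla under HRE control received test compounds in DMSO for 17 hrs (37C, 5% CO2), and beta-lactamase activity was then detected with the CCF4-AM FRET substrate.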

[2] = qHTS assay to identify small molecule agonists of H2AX - cell viability counter screen (AID 1224847; calls by dose curve; note: nearly all actives have a fitted effect of over 30% in size; note: potency is the fitted concentration of half-maximal effect)
Procedure, shortened: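 Quantitative HTS viability measurement: CHO-K1 wild-type cells in serum (10% FBS) medium, short 3 hr drug exposure at 37C with 0.76% DMSO, CellTiter-Glo luminescent detection.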

[3] = qHTS RealTime-Glo MT Cell Viability Assay in HEK293 cells - 32 hour (AID 1224868); note: nearly all actives have a fitted effect of over 50% in size; note: potency is the fitted concentration of half-maximal effect
Procedure, shortened: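 Viability tracked continuously by luminescence as live cells reduce a prosubstrate for NanoLuc; HEK293 cells preincubated 5 h, compound-treated at 37 C, and read at 0, 8, 16, 24, 32 and 40 h.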

[4] = A CellTox Green Cytotoxicity Assay to monitor cytotoxicity in HEK293 cells - 0 hour (AID 1224869); note: nearly all actives have a fitted effect of over 50% in size
Procedure, shortened: (§1)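 Dead-cell fluorescence measured kinetically: asymmetric cyanine dye, HEK293, 600 cells/well, 5 h settle, 23 nL cpd/DMSO, 37 C, reads 0–40 h every 8 h.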

[5] = qHTS assay to identify small molecule antagonists of the estrogen related receptor (ERR) signaling pathway from Tox21 library (AID 1224848); note: nearly all actives have a fitted effect of over 50% in size
Procedure, shortened: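 Tox21 10K compounds in DMSO tested for ERR pathway antagonism in NTP's ERR cell line; 18 h, 37 C exposure; ONE-Glo luminescence.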

[6] = qHTS assay to identify small molecule agonists of the estrogen related receptor (ERR) signaling pathway from Tox21 library (AID 1224849; calls by dose curve; note: nearly all actives have a fitted effect of over 15% in size); details: ERR reporter cell line, ONE-Glo luciferase, 18 h
Procedure, shortened: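 Quantitative HTS in agonist format: NTP ERR cell line, compounds transferred in DMSO after 6 h plating, 18 h incubation at 37 C, ONE-Glo luminescence endpoint.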

[7] = qHTS RealTime-Glo MT Cell Viability Assay in HepG2 cells - 40 hour (AID 1224870); note: nearly all actives have a fitted effect of over 50% in size
Procedure, shortened: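 HepG2 cells mixed with RealTime-Glo MT reagents (NanoLuc plus cell-permeant prosubstrate) were seeded at 600 cells/well, incubated 5 h at 37 C/5% CO2, then pinned with compounds in DMSO; nonlytic luminescence tracked viability during 40 h treatment.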

[8] = A CellTox Green Cytotoxicity Assay to monitor cytotoxicity in HEK293 cells - 40 hour (AID 1224871); note: nearly all actives have a fitted effect of over 45% in size; note: potency is the fitted concentration of half-maximal effect
Procedure, shortened: as §1

[9] = qHTS RealTime-Glo MT Cell Viability Assay in HepG2 cells - 24 hour (AID 1224867); note: nearly all actives have a fitted effect of over 50% in size
Procedure, shortened: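 Viability was tracked continuously by NanoLuc luminescence from prosubstrate reduced by living HepG2 cells, at successive time points over 40 h of compound exposure. Cells with reagent were preincubated 5 h at 37 °C before compound addition.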

SMILES | outcome [1] | Potency [2] | Potency [3] | Potency [4] | Potency [5] | activity change, positive = activation ([6]; at 92.4 µM (top of the series)) | Potency [7] | Potency [8] | Potency [9] | activity change, positive = activation ([6]; at 42.5 µM (top of the series))
CN(C)c1ccc(C(=N)c2ccc(N(C)C)cc2)cc1 | inactive | 39.6 µM (active) and 24.4 µM (active) | 3.05 µM (active) and 2.97 µM (active) | inactive |  |  |  |  |  | 
CC(=O)CCc1ccccc1 | inactive | inactive | inactive |  | inactive | 1.01% (inactive) and -0.812% (inactive) | inactive | inactive |  | 
Nc1c(S(=O)(=O)O)cc(Br)c2c1C(=O)c1ccccc1C2=O | inactive | inactive | inactive | inactive |  |  | inactive | inactive | inactive | 
C=C(C)C(=O)OCC(CC)(COC(=O)C(=C)C)COC(=O)C(=C)C | inactive |  | inactive |  |  |  | inactive | inactive and 42.9 µM (active) | inactive | 
O=C(O)c1cc(-c2ccccc2)nc2ccccc12 |  | inactive | inactive | inactive | inactive | 1.96% (active) | inactive | inactive | inactive | 
CC(C)Cc1ccccc1 | inactive | inactive | inactive |  |  |  | inactive | inactive | inactive | 
Cc1cc(NS(=O)(=O)c2ccc(N)cc2)no1 |  | inactive | inactive | inactive |  |  | inactive | inactive | inactive | 
C[C@@H](O)[C@H]1C(=O)N2C(C(=O)O)=C(S[C@@H]3CN[C@H](C(=O)N(C)C)C3)[C@H](C)[C@H]12 |  | inactive | inactive |  | inactive |  | inactive | inactive |  | 6.5% (inactive) and 3.13% (inactive)
NCCc1ccc(O)c(O)c1 |  | inactive | inactive |  |  |  | inactive | inactive | inactive | 
S=c1nc[nH]c2nc[nH]c12 | inactive | inactive | 16.9 µM (active) | inactive |  |  | inactive | inactive | inactive | 
CC(=O)[C@@]1(O)CC[C@H]2[C@@H]3CCC4=CC(=O)CC[C@]4(C)[C@H]3CC[C@@]21C |  | inactive |  | inactive |  |  | inactive | inactive |  | 
COC(=O)Nc1nc2ccc(Sc3ccccc3)cc2[nH]1 |  | inactive | 692 nM (active) and 848 nM (active) | inactive |  |  | inactive | 21.3 µM (active) |  | 
CCOC(=O)C1OC1c1ccccc1 (stereo not drawn) | inactive | inactive |  | inactive |  |  | inactive | inactive | inactive | 
CCCCC(CC)C(=O)OCCOCCOCCOC(=O)C(CC)CCCC (stereo not drawn) | inactive | inactive |  | inactive | inactive | -11.1% (inactive) and 0.258% (inactive) | inactive | inactive |  | 
